In assay [1] the target is Acetylcholinesterase (Homo sapiens) (UniProt P22303). The assay can be described thus: Acetylcholinesterase (AChE) small molecule antagonists: colormetric cell-based qHTS assay (AID 1347395). Also: nearly all actives have a fitted effect of over 30% in size. Summed up: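 Colorimetric readout: DTNB quantifies thiocholine from acetylthiocholine hydrolysed by endogenous AChE of SH-SY5Y cells (2,000/well, plated overnight). Compound pretreatment 30 min, substrate incubation 90 min, both 37 C.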
A general note: In qHTS, concentration-response curves come from the screen itself.

The target is the same in assay [2]. The experiment in a line: Acetylcholinesterase (AChE) small molecule antagonists: enzyme-based qHTS assay (AID 1347397). Also: nearly all actives have a fitted effect of over 55% in size. Conditions: Potency: AChE enzyme activity inhibition; outcome: AChE enzyme activity inhibition. Summed up:
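Recombinant human AChE, dispensed at 50 mU/mL, was preincubated with Tox21 10K compounds or DMSO vehicle for 30 min at room temperature. DTNB plus acetylthiocholine was then added, and thiocholine was measured colorimetrically after a further 10 min.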

The target is the same in assay [3]. The assay can be described thus: Acetylcholinesterase (AChE) small molecule antagonists: fluorescence cell-based qHTS assay (AID 1347398). Also: nearly all actives have a fitted effect of over 50% in size. Also: potency is read from the fitted curve at half-maximal effect. Conditions: Potency: AChE activity; outcome: AChE activity. Summed up: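 Human SH-SY5Y cells were plated overnight at 37 C, exposed to compound for 30 min at 37 C, 5% CO2, then given acetylthiocholine plus Thiolite Green for 40 min at room temperature; thiocholine fluorescence (Ex/Em 490/520 nm) reports endogenous AChE activity.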

The target is the same in assay [4]. The experiment in a line: Acetylcholinesterase (AChE) small molecule antagonists: enzyme-based qHTS assay with human liver microsomes (AID 1347399). Also: nearly all actives have a fitted effect of over 60% in size. Conditions: Potency: qHTS inhibition; outcome: qHTS inhibition. Summed up:
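Recombinant human AChE (50 mU/mL in the enzyme mix) and human liver microsomes (0.25 mg/mL final) were preincubated with compound and NADPH (0.25 mg/mL final) for 30 min at 37 C. Acetylthiocholine/DTNB was then added; thiocholine was read colorimetrically after 10 min at room temperature.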

Records with an inconclusive call do not appear. Some structures have more than one record in an assay (separate samples or runs), and their calls can disagree. Activity calls are given as the source filed them. Calls follow the shape of the full dose curve.
% is scaled to controls: 0 for no effect and ±100 for the full control effect.

Chain of Acetylcholinesterase (Homo sapiens) (P22303 whole entry, looked up): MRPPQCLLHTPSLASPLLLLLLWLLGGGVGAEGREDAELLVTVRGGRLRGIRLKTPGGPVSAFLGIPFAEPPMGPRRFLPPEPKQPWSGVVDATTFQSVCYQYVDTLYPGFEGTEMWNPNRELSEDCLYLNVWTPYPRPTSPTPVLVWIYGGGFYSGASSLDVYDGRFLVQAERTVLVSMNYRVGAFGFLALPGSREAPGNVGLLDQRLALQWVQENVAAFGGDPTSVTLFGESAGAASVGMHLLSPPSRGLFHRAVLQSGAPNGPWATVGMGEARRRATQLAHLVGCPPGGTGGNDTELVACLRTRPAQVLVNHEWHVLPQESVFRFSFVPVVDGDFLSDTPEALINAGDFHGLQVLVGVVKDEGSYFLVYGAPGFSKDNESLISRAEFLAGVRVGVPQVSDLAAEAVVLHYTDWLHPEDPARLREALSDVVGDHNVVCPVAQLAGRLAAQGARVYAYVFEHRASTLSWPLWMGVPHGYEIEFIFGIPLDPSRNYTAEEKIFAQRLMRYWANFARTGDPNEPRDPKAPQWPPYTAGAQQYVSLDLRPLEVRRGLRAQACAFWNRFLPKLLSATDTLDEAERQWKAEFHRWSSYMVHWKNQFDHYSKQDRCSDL

For the compound `COC(=O)c1nc(Cl)c(Cl)nc1N`, the Potency result in assay [1], in assay [2], in assay [3] and in assay [4] was “inactive” in each case.

Take `O=Cc1ccccc1O`: the Potency result in assay [1], in assay [2] and in assay [4] was “inactive” in each case. Also, the Potency in assay [3] is 35.6 µM (active) and inactive.

Take `C[CH2][Ge]([Cl])([CH2]C)[CH2]C`: the Potency entry in assay [1], in assay [2], in assay [3] and in assay [4] was “inactive” in each case.

For `COc1cc(NS(=O)(=O)c2ccc(N)cc2)ncn1`, the Potency result in assay [1], in assay [2], in assay [3] and in assay [4] was “inactive” in each case.

Regarding `O=C(c1ccccc1O)c1ccccc1O`, the Potency result in assay [1], in assay [2], in assay [3] and in assay [4] was “inactive” throughout.

With `CCOC(=O)n1ccn(C)c1=S`, the Potency entry in assay [1], in assay [2], in assay [3] and in assay [4] was “inactive” in each case.

Turning to `CCC(O)OCCCOC` (stereo not given), the Potency entry in assay [1], in assay [2], in assay [3] and in assay [4] was “inactive” throughout.

`CCN1CCc2nc(N)oc2CC1`: the Potency result in assay [1], in assay [2], in assay [3] and in assay [4] was “inactive” in each case.

Consider `Nc1nc2c(ncn2COC(CO)CO)c(=O)[nH]1`, for which the Potency entry in assay [1], in assay [2], in assay [3] and in assay [4] was “inactive” in each case.

Consider `CC1=C(C(=O)OC(C)C)C(c2cccc([N+](=O)[O-])c2)C(C(=O)OC2CN(C(c3ccccc3)c3ccccc3)C2)=C(N)N1` (stereo not given), for which the Potency entry in assay [1], in assay [2], in assay [3] and in assay [4] was “inactive” each time.

In the case of `CC[C@H]1OC(=O)[C@H](C)[C@@H](O[C@H]2C[C@@](C)(OC)[C@@H](O)[C@H](C)O2)[C@H](C)[C@@H](O[C@@H]2O[C@H](C)C[C@H](N(C)C)[C@H]2O)[C@](C)(O)C[C@@H](C)/C(=N\OCOCCOC)[C@H](C)[C@@H](O)[C@]1(C)O`, the Potency result in assay [1], in assay [2], in assay [3] and in assay [4] was “inactive” each time.

With `CC(=O)OCC(=O)[C@@]1(O)CC[C@H]2[C@@H]3CCC4=CC(=O)CC[C@]4(C)[C@H]3C(=O)C[C@@]21C`, the Potency entry in assay [1], in assay [2], in assay [3] and in assay [4] was “inactive” in each case.

In the case of `CCCCOCCOC(=O)COc1cc(Cl)c(Cl)cc1Cl`, the Potency result in assay [1], in assay [2], in assay [3] and in assay [4] was “inactive” throughout.

`CC(C(=O)O)c1ccc(-c2ccccc2)c(F)c1` (stereo not given): the Potency entry in assay [1], in assay [2], in assay [3] and in assay [4] was “inactive” throughout.

As to `O=C(O)c1ccc(Cl)c(Cl)c1`, the Potency result in assay [1], in assay [2], in assay [3] and in assay [4] was “inactive” each time.

For `C=Cc1ccccc1C=C`, the Potency entry in assay [1], in assay [2], in assay [3] and in assay [4] was “inactive” each time.

For `COc1cc(C(C)(C)C)c(O)c(C(C)(C)C)c1`, the Potency result in assay [1], in assay [2], in assay [3] and in assay [4] was “inactive” throughout.

As to `CC(C)N=C(N)/N=C(\N)Nc1ccc(Cl)cc1`, the Potency entry in assay [1], in assay [2], in assay [3] and in assay [4] was “inactive” throughout.

As for `CC1=CCC(O)(C(C)C)CC1` (stereo not given), the Potency entry in assay [1], in assay [2], in assay [3] and in assay [4] was “inactive” in each case.

For the compound `C=C(C)[C@H]1CC=C(C)C(=O)C1`, the Potency entry in assay [1], in assay [2], in assay [3] and in assay [4] was “inactive” each time.

Consider `CC(C)CC(C)(N)C#N` (stereo not given), for which the Potency result in assay [1], in assay [2], in assay [3] and in assay [4] was “inactive” each time.

Turning to `CC(C#N)(CCC(=O)O)N=NC(C)(C#N)CCC(=O)O` (stereo not given), the Potency entry in assay [1], in assay [2], in assay [3] and in assay [4] was “inactive” each time.

In the case of `O=C(O)c1cn(C2CC2)c2cc(Cl)c(F)cc2c1=O`, the Potency entry in assay [1], in assay [2], in assay [3] and in assay [4] was “inactive” throughout.

For the compound `IC(I)I`, the Potency result in assay [1], in assay [2], in assay [3] and in assay [4] was “inactive” each time.

`CCCCCC[C@@H](O)C/C=C\CCCCCCCC(=O)O`: the Potency entry in assay [1], in assay [2], in assay [3] and in assay [4] was “inactive” in each case.

Regarding `C#CC1(O)CC[C@H]2[C@@H]3CCC4=CCCC[C@@H]4[C@H]3CC[C@@]21C` (stereo not given in full), the Potency entry in assay [1], in assay [2], in assay [3] and in assay [4] was “inactive” in each case.

As to `CC(C)=CC1CC(C)CCO1` (stereo not given), the Potency entry in assay [1], in assay [2], in assay [3] and in assay [4] was “inactive” throughout.

With `C[Si](C)=O`, in assay [1], the activity, negative = inhibition was -2.31% [at 10.5 µM] (inactive). Also, the activity change, negative = inhibition was -1.81% [at 10.5 µM] (inactive) in assay [2], 0.274% [at 10.5 µM] (inactive) in assay [3] and -0.0165% [at 10.5 µM] (inactive) in assay [4].

Consider `CCC(N)(CO)CO`, for which the Potency entry in assay [1], in assay [2], in assay [3] and in assay [4] was “inactive” in each case.

Consider `CC(C)(O)CCC(C)(C)O`, for which the Potency result in assay [1], in assay [2], in assay [3] and in assay [4] was “inactive” in each case.

Regarding `CCN(CC)CCOC(=O)C(c1ccccc1)C1CCCCC1` (stereo not given), the Potency result in assay [1], in assay [2], in assay [3] and in assay [4] was “inactive” in each case.

With `COC(=O)CC(=O)OC`, the Potency result in assay [1], in assay [2], in assay [3] and in assay [4] was “inactive” each time.

As to `CC(C)=CCl`, the Potency result in assay [1], in assay [2] and in assay [4] was “inactive” in each case. For the same compound, in assay [3], the Potency is 22.7 µM (active) and inactive.

On to `Oc1ccc(Oc2ccccc2)cc1`, for which the Potency result in assay [1], in assay [2], in assay [3] and in assay [4] was “inactive” throughout.

On to `CCN(CCN)c1cccc(C)c1`, for which the Potency result in assay [1], in assay [2], in assay [3] and in assay [4] was “inactive” throughout.

As for `C=C(C)C(=O)OCCOC(=O)C(=C)C`, the Potency result in assay [1], in assay [2], in assay [3] and in assay [4] was “inactive” throughout.

With `CC(=O)OC(C)OC(=O)C(C)c1ccc(-c2ccccc2)c(F)c1` (stereo not given), the Potency entry in assay [1], in assay [2], in assay [3] and in assay [4] was “inactive” each time.

`CCCCCCCC/C=C\CCCCCCCC(=O)NCc1ccc(O)c(OC)c1`: the Potency entry in assay [1], in assay [2], in assay [3] and in assay [4] was “inactive” each time.

As for `CCN1CN(CC)CN(CC)C1`, the Potency entry in assay [1], in assay [2], in assay [3] and in assay [4] was “inactive” in each case.

On to `CC(=O)O[C@]1(C(C)=O)CC[C@H]2[C@@H]3C=C(C)C4=CC(=O)CC[C@]4(C)[C@H]3CC[C@@]21C`, for which the Potency result in assay [1], in assay [2], in assay [3] and in assay [4] was “inactive” each time.

As to `O=[N+]([O-])c1ccccc1Nc1ccccc1`, the Potency entry in assay [1], in assay [2], in assay [3] and in assay [4] was “inactive” each time.

On to `O=C(O)c1ccccc1Nc1cc(Cl)ccc1C(=O)O`, for which, in assay [1], the activity, negative = inhibition is 1.23% [at 23.6 µM] (inactive). Besides, the values for the activity change, negative = inhibition in assay [2], in assay [3] and in assay [4] were 2.19% [at 23.6 µM] (inactive), 2.35% [at 23.8 µM] (inactive) and 0.168% [at 23.6 µM] (inactive), respectively.

As for `Oc1ccccc1F`, the Potency result in assay [1], in assay [2], in assay [3] and in assay [4] was “inactive” throughout.

`C=CC(=O)OCC1CC2CC1C1CCC(COC(=O)C=C)C21` (stereo not given): the Potency result in assay [1], in assay [2], in assay [3] and in assay [4] was “inactive” each time.

With `C/C(=C1\CCOC(=O)S1)N(C=O)Cc1cnc(C)nc1N`, the Potency result in assay [1], in assay [2], in assay [3] and in assay [4] was “inactive” throughout.

Turning to `CC1CCC(C(C)CS)CC1S` (stereo not given), the Potency entry in assay [1], in assay [2], in assay [3] and in assay [4] was “inactive” each time.

Consider `Cc1cc(C)c(C)cc1C`, for which the Potency result in assay [1], in assay [2], in assay [3] and in assay [4] was “inactive” in each case.

With `O=c1[nH]c(=O)c2ccccc2o1`, the Potency entry in assay [1], in assay [2], in assay [3] and in assay [4] was “inactive” each time.

As for `CC(C)(O)C(=O)c1ccc(OCCO)cc1`, the Potency entry in assay [1], in assay [2], in assay [3] and in assay [4] was “inactive” in each case.

For `OC(CCl)CCl`, the Potency entry in assay [1], in assay [2], in assay [3] and in assay [4] was “inactive” in each case.

`COc1cc(/C=C/C(=O)O[C@H]2CC[C@]34C[C@]35CC[C@]3(C)[C@@H]([C@H](C)CCC=C(C)C)CC[C@@]3(C)[C@@H]5CC[C@H]4C2(C)C)ccc1O`: the Potency result in assay [1], in assay [2], in assay [3] and in assay [4] was “inactive” in each case.

As for `O=[N+]([O-])c1ccc(O)cc1`, the Potency result in assay [1], in assay [2], in assay [3] and in assay [4] was “inactive” in each case.

Consider `CCOC(=O)CC(O)(CC(=O)OCC)C(=O)OCC`, for which the Potency entry in assay [1], in assay [2], in assay [3] and in assay [4] was “inactive” each time.

As for `CC1=CC(=C(c2ccc(N)cc2)c2ccc(N)cc2)C=CC1=N`, in assay [1], the activity, negative = inhibition was 0.517% [at 10.5 µM] (inactive). In addition, the activity change, negative = inhibition was 0.534% [at 10.5 µM] (inactive) in assay [2], -4.07% [at 10.5 µM] (inactive) in assay [3] and 0.485% [at 10.5 µM] (inactive) in assay [4].

`c1ccc2c(c1)-c1ccc3ccc4cccc5cc-2c1c3c45`: the Potency result in assay [1], in assay [2], in assay [3] and in assay [4] was “inactive” each time.

For `CSc1cnccn1`, the Potency result in assay [1], in assay [2], in assay [3] and in assay [4] was “inactive” in each case.

For `CCCCCCCCCCCC[N+](C)(C)CCCS(=O)(=O)[O-]`, the Potency entry in assay [1], in assay [2], in assay [3] and in assay [4] was “inactive” each time.

With `CCCCCCCCCCCCCCCCC`, the Potency result in assay [1], in assay [2], in assay [3] and in assay [4] was “inactive” in each case.

Regarding `CC(O)COCC(C)O` (stereo not given), the Potency entry in assay [1], in assay [2], in assay [3] and in assay [4] was “inactive” in each case.

In the case of `CC(=O)Nc1ccc(C(=O)CCl)cc1`, the Potency entry in assay [1], in assay [2], in assay [3] and in assay [4] was “inactive” throughout.
